A selection: hits, their analogues and other compounds. The true share with any hit is near 7.5%.
NPC1 prom act: qHTS Assay for NPC1 Promoter Activators | Huh7 NPC1 promoter luciferase reporter, 24 h | Potency, µM (titrated, usually from 9.22 µM), for inactives: top-dose activation, most hits filed as activators | actives 2.4% (n = 320,000) | AID 485313, 2010; further: % of control where 0% means no effect; nearly all actives have a fitted effect of over 60% in size
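Cells: Huh7 expressing luciferase under the NPC1 promoter, 1500/well. Seeded 2 h, compound added, incubated 24 h at 37 °C. Luciferase reagent, 10 min ambient, then luminescence.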
FLuc modulator: qHTS profiling assay for firefly luciferase inhibitor/activator using purifed enzyme and Km concentrations of substrates (counterscreen for miR-21 project); actives 6.9% (n = 360,000); purified FLuc, Km substrates, luminescence inhibition; Luciferin 4-monooxygenase (Photinus pyralis), P08659; Potency, µM (doses to about 57.5 µM), inactives show at the top dose activity change, negative = inhibition, actives largely listed as inhibitors;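 further: plate controls were vehicle for no effect and reference inhibitor for full effect; nearly all actives have a fitted effect of over 55% in size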
Target sequence (P08659 whole entry, looked up): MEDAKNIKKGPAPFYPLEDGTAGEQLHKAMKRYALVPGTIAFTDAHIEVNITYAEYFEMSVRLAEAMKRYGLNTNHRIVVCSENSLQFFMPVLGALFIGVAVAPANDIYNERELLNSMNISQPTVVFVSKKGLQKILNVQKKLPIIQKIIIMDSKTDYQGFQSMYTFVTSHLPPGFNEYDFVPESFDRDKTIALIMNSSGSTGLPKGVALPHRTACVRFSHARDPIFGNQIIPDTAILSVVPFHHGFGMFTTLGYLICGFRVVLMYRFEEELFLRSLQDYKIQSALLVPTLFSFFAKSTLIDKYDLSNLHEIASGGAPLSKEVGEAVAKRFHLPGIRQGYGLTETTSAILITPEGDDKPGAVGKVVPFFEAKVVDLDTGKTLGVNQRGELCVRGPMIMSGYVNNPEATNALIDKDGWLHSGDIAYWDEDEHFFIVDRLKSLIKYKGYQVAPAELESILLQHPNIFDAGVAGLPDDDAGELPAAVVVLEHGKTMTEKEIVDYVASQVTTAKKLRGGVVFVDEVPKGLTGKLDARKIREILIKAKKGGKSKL
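Biochemical qHTS of compounds, final roughly 60 µM downward over six points, against 10 nM purified firefly luciferase using Km concentrations of substrates (10 uM D-luciferin, 10 uM ATP) in Tris acetate pH 7.5 buffer; luminescence output.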
ELG1 genotoxic: qHTS screen for small molecules that induce genotoxicity in human embryonic kidney (HEK293T) cells expressing luciferase-tagged ELG1; HEK293T ELG1-luciferase reporter, luminescence, 16 h; actives 1.3% (n = 330,000); Potency, µM (highest dose often 46 µM), inactives show at the highest dose activity change, positive = activation, most hits filed as activators; further: % of control where 0% means no effect; nearly all actives have a fitted effect of over 60% in size
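Step 1: seed 2,000 HEK293T ELG1-luciferase cells per well. Step 2: add compound or DMSO, incubate 16 hr at 37 °C. Step 3: ONE-Glo, 30 min at room temperature, read luminescence.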
Rab9 promoter act: qHTS Assay for Rab9 Promoter Activators | Huh7 Rab9 promoter-luciferase reporter, luminescence, 24 h | Potency, µM (doses to about 9.22 µM), without a hit: top-dose activation, negative = inhibition, usual class: activators | actives 2.8% (n = 320,000) | AID 485297, 2010; further: % of control where 0% means no effect; nearly all actives have a fitted effect of over 60% in size
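Huh7 cells stably carrying a Rab9 promoter-luciferase reporter, 1500 cells per well in OP-MEM I with 10% FBS, treated with compound 24 hours at 37C. Luciferase activity read by luminescence after 10 minutes with Amplite reagent.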
SMN2 splice enh: qHTS Assay for Enhancers of SMN2 Splice Variant Expression | HEK293 SMN2-luciferase splicing reporter, luminescence, 30-36 h | Potency, µM (series often up to 46.1 µM), without a hit: at the top dose activity change, positive = activation, hits mostly activators | actives 2.8% (n = 210,000); further: % of control where 0% means no effect; nearly all actives have a fitted effect of over 55% in size
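qHTS luciferase splicing reporter: luminescence rises when SMN2 exon 7 is included in transfected HEK293 cells. Compound exposure lasted 30-36 h at 37C, with 4.5 mM final sodium butyrate as control, followed by a ONE-Glo read.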
Active calls of the source: *; [ ] = remark or other dose. The call rests on the fitted dose curve; in most records, active means well fitted curve in the direction sought with a large enough effect; inconclusive means small, poorly fitted or top-dose-only effect, or another doubt; inactive means no such curve, though single readings can be large; an effect the other way counts as inactive or inconclusive. Potency means the concentration at half of the fitted maximal effect.

For O=C(CCCC(=O)N1CCN(c2ccccc2F)CC1)c1ccccc1 the results were NPC1 prom act inconclusive, FLuc modulator 27µM*, ELG1 genotoxic inconclusive and Rab9 promoter act 4.5µM*.
For N/C(=N\OC(=O)CCC1CCCCC1)c1cccnc1 the results were NPC1 prom act 11%, FLuc modulator 19µM*, ELG1 genotoxic 10%, Rab9 promoter act -4% and SMN2 splice enh 17%.
For O=C(Nn1nnnc1Nc1ccccc1)C12CC3CC(CC(C3)C1)C2 the results were NPC1 prom act -1%, FLuc modulator -2%, ELG1 genotoxic -4%, Rab9 promoter act -4% and SMN2 splice enh 22µM*.
For COc1cc(NC(=O)c2cnc3c(-c4ccc(F)cc4)c(C)nn3c2C)cc(OC)c1 the results were FLuc modulator -13%.
For O=C(O)/C=C/C(=O)Nc1ccc(Cl)c(C(=O)O)c1 the results were NPC1 prom act 10%, FLuc modulator -8%, ELG1 genotoxic 3% and Rab9 promoter act -1%.
For Cc1ccc(-n2c(C)cc(C(=O)COC(=O)c3ccc[nH]c3=O)c2C)cc1 the results were NPC1 prom act 0.32µM*, FLuc modulator 2.7µM*, ELG1 genotoxic inconclusive, Rab9 promoter act 0.4µM* and SMN2 splice enh 2.5µM*.
`COc1ccccc1C(=O)Nc1nnc(-c2ccccc2)s1` gave NPC1 prom act inconclusive, FLuc modulator 13µM*, ELG1 genotoxic inconclusive and Rab9 promoter act 17%.
For CCN(CC)c1ccc(/C=N/NC(=O)c2ccc3c(c2)OCCO3)cc1 the results were NPC1 prom act 15%, FLuc modulator 7.6µM*, ELG1 genotoxic 4% and Rab9 promoter act 0%.
N/C(=N\OC(=O)COc1ccc2ccccc2c1)c1ccncc1 was read as NPC1 prom act -4%, FLuc modulator inconclusive, ELG1 genotoxic -3% and Rab9 promoter act 2%.
For N/C(=N\OC(=O)C1CCCCC1)c1ccc(Cl)cc1 the results were NPC1 prom act 20%, FLuc modulator 11µM*, ELG1 genotoxic inconclusive and Rab9 promoter act 9%.
Screening CC(C)n1c(NCc2nc3ccccc3n2C)nc2ccccc21 returned NPC1 prom act 0%, FLuc modulator -18%, ELG1 genotoxic -2%, Rab9 promoter act 2% and SMN2 splice enh -3%.
Screening CCNC(=O)CN1C(=O)NC2(CCOc3ccccc32)C1=O (stereo not drawn) returned NPC1 prom act 0%, FLuc modulator -1%, ELG1 genotoxic 1% and Rab9 promoter act 2%.
COc1ccc(CNC(=O)CN2C(=O)COc3ccc(S(=O)(=O)N4CCOCC4)cc32)cc1 was read as NPC1 prom act 0%, FLuc modulator -19%, ELG1 genotoxic 0%[9.26 µM] and Rab9 promoter act 5%.
O=C(Nc1cccc(-c2nc3ccccc3s2)c1)C1=COCCO1 was read as NPC1 prom act -5%, FLuc modulator 17µM*, ELG1 genotoxic 10%, Rab9 promoter act -2% and SMN2 splice enh 21%.
Cc1ccc(OCc2cc(C(=O)NC(C)Cc3cccnc3)no2)cc1C (stereo not drawn) was read as NPC1 prom act inconclusive, FLuc modulator 13µM*, ELG1 genotoxic 15% and Rab9 promoter act inconclusive.
For O=c1c(=NNc2ccccc2Cl)c(=O)c2ccccc12 the results were NPC1 prom act 3.2µM*, FLuc modulator 0.076µM*, ELG1 genotoxic inconclusive, Rab9 promoter act inconclusive and SMN2 splice enh -15%.
`Cc1ccc(C(=O)NCCc2ccncc2)cc1` gave NPC1 prom act inconclusive, FLuc modulator 21µM*, ELG1 genotoxic inconclusive, Rab9 promoter act inconclusive and SMN2 splice enh inconclusive.
O=C(Nc1ccccc1C(=O)NCc1ccco1)Nc1cccc2ccccc12 was read as NPC1 prom act -5%, FLuc modulator -20%, ELG1 genotoxic -4%, Rab9 promoter act -4% and SMN2 splice enh 3%.
For Cc1ccc(CCNC(=O)CCCn2c(=O)c3ccccc3n(CC(=O)Nc3cc(Cl)ccc3C)c2=O)cc1 the results were FLuc modulator 1% and SMN2 splice enh 24%.
For O=C(Nc1sc2c(c1C(=O)O)CCC2)c1ccccc1 the results were NPC1 prom act 26%, FLuc modulator 15µM*, ELG1 genotoxic 23%, Rab9 promoter act inconclusive and SMN2 splice enh 10µM*.
CC1=C2[C@@H]([C@H](C)CC[C@H]2/C=C(\C)C(=O)O)[C@H](O)C1 was read as SMN2 splice enh 1%.
`COc1ccc2c(c1)Cc1sc(NC(=O)c3cccnc3)nc1-2` gave NPC1 prom act 0%, FLuc modulator inconclusive, ELG1 genotoxic -5%, Rab9 promoter act 15% and SMN2 splice enh -29%.
For NC(=O)c1ccc(-c2nnc(Nc3ccc(S(N)(=O)=O)cc3)c3ccccc23)cc1 the results were NPC1 prom act -5%, FLuc modulator 0%, ELG1 genotoxic 0% and Rab9 promoter act -1%.
Screening O=C(Nc1nc(-c2ccccn2)cs1)c1ccc(Cl)s1 returned NPC1 prom act 3%, FLuc modulator 17µM*, ELG1 genotoxic 17%, Rab9 promoter act -1% and SMN2 splice enh -66%.
For CC1CCCC1/C(=N/O)c1ccccc1 (stereo not drawn) the results were NPC1 prom act -3%, FLuc modulator 0%, ELG1 genotoxic -1% and Rab9 promoter act 5%.
For COC(=O)[C@H](COC(C)(C)C)NC(=O)O[C@@H]1C(=O)c2cc(Br)ccc2O[C@H]1c1ccc2c(c1)OCO2 the results were SMN2 splice enh 1%.
O=C(N/N=C\c1cccnc1)c1ccccc1O was read as NPC1 prom act 28%, FLuc modulator 7.6µM*, ELG1 genotoxic inconclusive and Rab9 promoter act inconclusive.
`Cc1sc(NC(=O)/C=C/c2ccco2)c(C(=O)OC(C)C)c1C` gave NPC1 prom act -2%, FLuc modulator 0%, ELG1 genotoxic 3% and Rab9 promoter act -4%.
`CN(CC(=O)Nc1cccc(F)c1)C(=O)CCCNC(=O)c1ccc(Cl)cc1` gave NPC1 prom act inconclusive, FLuc modulator 12µM*, ELG1 genotoxic 13% and Rab9 promoter act inconclusive.
O=C(Nc1nnc(C(F)(F)F)s1)c1ccc(Br)s1 was read as NPC1 prom act inconclusive, FLuc modulator 8.5µM*, ELG1 genotoxic 11%, Rab9 promoter act 12% and SMN2 splice enh inconclusive.
For O=C(NCCC(=O)N1CCCC(C(F)(F)F)C1)c1ccccc1Cl (stereo not drawn) the results were NPC1 prom act -2%, FLuc modulator 1%, ELG1 genotoxic -10% and Rab9 promoter act 0%.
For COc1ccc(/C=N/NC(=O)c2ccc3nc[nH]c3c2)cc1OC the results were NPC1 prom act 0%, FLuc modulator inconclusive, ELG1 genotoxic -5% and Rab9 promoter act -4%.

Source: PubChem (National Center for Advancing Translational Sciences (NCATS))
